Consider 20 compounds from PubChem BioAssay (NCI).

This is part of a sample that, as a whole, favours compounds with a hit. Of some 83,000 tested, about 20% had one in any assay.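 Results are percent growth after 48 hours of single-concentration exposure. 100 means growth as in untreated cells, lower positive values show inhibition; negative values down to -100 show cell death.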 A number with no mark means an inactive call. Calls of active or inactive are those of the source. How the source made its calls: active means growth percent below 10; inactive means the rest.

Holding throughout (assay): NCI-60 one-dose screen, 48 h (100 = growth as untreated, 0 = no growth, -100 = all killed)
What all share (details): 10 µM unless noted

The test system of assay [1] is SR leukemia.
In assay [2] the test system is RPMI-8226 leukemia.
Assay [3] deals with OVCAR-8 ovarian.
The subject of assay [4] is OVCAR-5 ovarian.
In assay [5] the test system is OVCAR-4 ovarian.
In assay [6] the test system is SK-OV-3 ovarian.
Assay [7] concerns IGROV1 ovarian.
The subject of assay [8] is OVCAR-3 ovarian.
Assay [9] relates to HS 578T breast.
Assay [10] deals with NCI/ADR-RES ovarian.

Regarding `Cc1nn(-c2ccc(Br)cc2)c2nc3[nH]c(=O)[nH]c(=O)c3nc12`, the growth in assay [1] is 114%; in assay [2] it was 121%; in [3] it was 111%; in assay [4], 112%; in assay [5], 103%; in [6], 110%. Moreover, the growth in assay [7] was 107%; in assay [8], 117%; in assay [9], 104%; in assay [10], 107%.
`C#Cc1cccc(NC(=O)C2CCCN(C(=O)CCl)C2)c1` (stereo unspecified): the growth in assay [1] is 10.9% [8.25 µM]; in assay [2], 64.4% [8.25 µM]; in assay [3], 30.1% [8.25 µM]; in [4] it was 78.8% [8.25 µM]; in [5], 68.9% [8.25 µM]; in [6], 89.8% [8.25 µM]. Besides, the growth is -72% [8.25 µM] (active) in assay [7], 5.16% [8.25 µM] (active) in assay [8], 85.6% [8.25 µM] in [9] and 93.2% [8.25 µM] in assay [10].
Consider `COc1ccc2c(c1)c1nc3cc(C)c(C)cc3nc1n2CCN(C)C`, for which the growth in [1] was -8.86% (active); in [2], -16.3% (active); in [3], 6.83% (active); in [4] it was -2.58% (active); in assay [5], 19.8%; in [6] it was 27.5%. For the same compound, the growth is -7.58% (active) in assay [7], 27.1% in [8], 44.6% in [9] and -70.3% (active) in assay [10].
Take `CN1CCN(CCOc2ccc(-c3cnc4c(-c5ccccc5F)cnn4c3)cc2)CC1`: the growth in [1] is -12.6% (active); in assay [2] it was -9.99% (active); in assay [3], 40.7%; in assay [4], 80.4%; in [5], 63.6%; in assay [6], 94.2%. The growth in [7] is 57.3%; in assay [8], 20.3%; in [9] it was 76.9%; in assay [10], 48.8%.
As to `COc1ccc(/C=C(\C#N)c2cc3ccccc3n2S(C)(=O)=O)cc1`, the growth in [1] is 53.1%; in [2] it was 79.1%; in assay [3], 95.9%; in [4], 99.3%; in assay [5] it was 93.4%; in assay [6] it was 112%. Also, the growth in [7] is 74%; in assay [8], 94.8%; in assay [9] it was 95.6%; in assay [10] it was 60.1%.
Regarding `C=C(C)[C@@H]1CC[C@]2(C)[C@H](CC=C3[C@@H]4CC(C)(C)CC[C@]4(C=O)CC[C@]32C)[C@@]1(C)CCCN`, the growth in assay [1] was -31.5% (active); in assay [2] it was 14.2%; in assay [3], 77.8%; in assay [4] it was 91.8%; in assay [5], 85.7%; in assay [6], 94.2%. For the same compound, the growth in assay [7] was 88.4%; in assay [8], 80.1%; in [9] it was 96%; in assay [10] it was 87.2%.
For `CN1CCN(c2nc(-c3cccc4ccccc34)nc3sc4c(c23)CCCCCC4)CC1`, the growth in assay [1] is 47.1%; in [2], 79.3%; in [3], 93%; in assay [4], 90.2%; in [5], 83.8%; in [6], 89.2%. The growth is 72.6% in assay [7], 86.1% in [9] and 87.4% in assay [10].
In the case of `O=[N+]([O-])c1cc(S(=O)(=O)c2ccc(F)c([N+](=O)[O-])c2)ccc1F`, the growth was 9.57% (active) in assay [1]; 6.35% (active) in [2]; 80.9% in [3]; 122% in assay [4]; 112% in assay [5]; 117% in assay [6]. Besides, the growth in assay [8] is 101%; in assay [9] it was 80.6%; in assay [10], 108%.
On to `Cc1cc(N2CCOCC2)nc(N(CCCNc2ccnc3cc(Cl)ccc23)Cc2ccco2)n1`, for which the growth in [1] is -11.4% (active); in [2], 19.4%; in assay [3], 46.3%; in assay [4], 38.9%; in assay [5], 50.4%; in [6], 50.1%. Moreover, the growth was 10.9% in assay [7], 69.5% in [9] and 12.1% in assay [10].
`Clc1ccccc1-c1nc(Nc2nc3ccccc3s2)nc(C(Cl)(Cl)Cl)n1`: the growth is 79.6% in assay [1]; 10.1% in assay [2]; 68.6% in [3]; 74.3% in assay [4]; 64.6% in assay [5]; 56.8% in [6]. For the same compound, the growth in [7] is 54.3%; in [9], 70%; in assay [10] it was 50.6%.
`Cn1cc(-c2csc(-c3cn(CCN)c4ccccc34)n2)c2cccnc21`: the growth was -16.9% (active) in assay [1]; 51.1% in assay [2]; 40.8% in assay [3]; 74.9% in assay [4]; 51.8% in [5]; 63.8% in assay [6]. In addition, the growth in assay [7] is 39.9%; in assay [9] it was 67.6%; in assay [10] it was 44.1%.
Consider `CC(C)=CCC/C(C)=C/CC/C(C)=C/CSC[C@H](NC(=O)CCCCCN1CCN(C)CC1)C(=O)NC1CCCCCC1`, for which the growth was -20.1% (active) in [1]; 51.8% in assay [2]; 80.7% in [3]; 68.7% in assay [4]; 96.4% in assay [6]; 69.8% in assay [7]. Also, the growth in [8] was 76.6%; in assay [9], 76.2%; in [10] it was 72.3%.
For the compound `NC(N)=N/N=C/c1ccc(-c2ccc(-c3ccc(Cl)cn3)s2)cc1`, the growth is 11.6% in assay [1]; 38.4% in assay [2]; 99.3% in [3]; 107% in assay [4]; 99.3% in assay [5]; 91.1% in assay [7]. Further, the growth in assay [8] was 85.9%; in assay [9], 92.3%; in assay [10], 50.8%.
Take `Oc1ccccc1/C=N\NC(=S)Nc1ccc(F)cc1`: the growth in assay [1] was 11.5%; in assay [2] it was 41.1%; in assay [3] it was 21.9%; in assay [4] it was 55%; in assay [6] it was 33.8%; in [7], 20%. In addition, the figures for the growth in [8], in [9] and in assay [10] were 34.4%, 32.5% and -2.4% (active), respectively.
For the compound `C[N+](C)(CCCCCC[N+](C)(C)C1c2ccccc2-c2ccccc21)C1c2ccccc2-c2ccccc21`, the growth in [1] was 98.3%; in assay [2] it was 101%; in assay [3], 104%; in assay [4], 108%; in assay [5], 111%; in [6], 111%. The growth in assay [8] was 104%; in assay [9], 98.2%; in [10] it was 115%.
On to `c1ccc(CN2C(c3ccccc3)=Nc3ccccc3C2c2c[nH]c3ccccc23)cc1` (stereo unspecified), for which the growth was -17.8% (active) in assay [1]; 4.99% (active) in assay [2]; 44.4% in assay [3]; 60.7% in [4]; 27.1% in assay [5]; 71.6% in assay [6]. The figures for the growth in [7], in assay [9] and in assay [10] were 19.3%, 52.3% and 30.2%, respectively.
`O=C1c2cccc3cccc(c23)C(=O)N1CC#Cc1ccc2c3c(cccc13)C(=O)N(CCO)C2=O`: the growth in assay [1] was 71.4%; in [2], 74.5%; in assay [3] it was 86.5%; in assay [4], 105%; in [5] it was 92.7%; in assay [6], 92.4%. Moreover, the values for the growth in assay [7], in [9] and in assay [10] were 48.5%, 83.3% and 91.7%, respectively.
Consider `O=[N+]([O-])c1ccc(/C=N\Nc2ccccc2)cc1`, for which the growth is 106% in assay [1]; 67.8% in assay [2]; 61.8% in assay [3]; 88% in assay [4]; 101% in assay [6]; 78% in assay [7]. Also, the figures for the growth in [8], in assay [9] and in [10] were 82.5%, 63.1% and 60%, respectively.
As for `Nc1ccc(Br)cn1`, the growth was 98.9% in assay [1]; 101% in assay [2]; 102% in assay [3]; 93% in assay [4]; 101% in assay [5]; 103% in assay [6]. Besides, the growth in [7] was 110%; in assay [9], 99.5%; in [10], 103%.
Consider `CN1CCN(CC#CCn2c3c(c4ccccc42)C[C@]2(C)[C@H]4CC[C@@H]5[C@H]6[C@H]7OC(=O)[C@@]6(CCC7(C)C)CC[C@@]5(C)[C@]4(C)CC[C@H]2C3(C)C)CC1`, for which the growth in [1] was 0.535% (active); in [2], 59.2%; in assay [3], 60.3%; in [4] it was 112%; in assay [5] it was 74.1%; in assay [6], 106%. For the same compound, the growth in [7] is 90.9%; in [9], 101%; in assay [10] it was 77%.
